Screens (PubChem)
aSyn 5UTR inh: 5' untranslated region of α-synuclein, MLPCN primary screen. alpha-synuclein 5'UTR reporter, inhibitor activity. inhibition, % (tested at 7.5 µM). 300,000 tested, 0.82% active. AID 1813; in the data active means inhibition above about 60%; inconclusive means no clear call, values can overlap the other calls;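 further: H4 neuroglioblastoma cells stably carrying SNCA 5'UTR luciferase fusion; 0% = DMSO wells and 100% = positive control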
TROY signal inh: TROY signaling inhibition; Q293 LMP1-TROYcd NF-kB luciferase reporter, 4 h; inhibition, % at 10 µM; 360,000 tested, 0.98% active;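 active means compounds whose plate-normalised and pattern-corrected inhibition of the luciferase reporter signal at the single screening dose is 50% or more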
TWEAK-Fn14 inh: TWEAK-Fn14 signaling inhibition; TWEAK-stimulated Fn14 reporter cells, luciferase luminescence, 8 h; AID 1159606; inhibition, % at 10 µM; 360,000 tested, 2% active; in the data active means inhibition above about 50%
HIF-2a block: HIF-2a inhibition | 786-0 RCC cells HIF-2a reporter, luciferase luminescence, overnight | inhibition, % at 18.8 µM | 360,000 tested, 0.72% active | AID 624352;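 active means inhibition of the luminescence signal of 40% or more relative to plate controls, in a single-dose primary screen at 18.75 µM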
HSP90 refold inh: inhibitors of HSP90 luciferase refolding in rabbit reticulocyte lysate; luciferase refolding luminescence, 3 h; inhibition, % at 5.6 µM; 290,000 tested, 0.91% active;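 active means inhibition above the screen-wide mean plus 3 SD, computed separately per campaign, cut at about 16% in these data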;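 further: 0% = DMSO wells and 100% = 60 µM geldanamycin wells; inhibitors lower the luminescence because luciferase stays unfolded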
C8 TRAIL sens: sensitizes caspase-8 expressing cells to TRAIL; NB7+C8 cells + TRAIL, ATPlite viability luminescence; inhibition (viability loss, TRAIL sensitization), % at 10 µM; 360,000 tested, 1% active;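 active means compounds causing at least 50% loss of cell viability in the single-dose screen, relative to plate controls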
* marks the source's active call; other numbers are inactive results; ? = inconclusive; · = no result given. Most compounds without a hit are left out; they make up all but 3.9% or so of the library.

SMILES	aSyn 5UTR inh	TROY signal inh	TWEAK-Fn14 inh	HIF-2a block	HSP90 refold inh	C8 TRAIL sens
Cc1sc2ncnc(N3CCC(C(=O)Nc4ccc(S(N)(=O)=O)cc4)CC3)c2c1C	·	36.1	49.9	19.0	·	-2.2
COc1cccc(-c2ccc3ncnc(N(C)Cc4ccco4)c3c2)c1	·	-23.4	36.8	5.6	·	3.7
Oc1c(C=NCc2ccccc2)sc2ccccc12	-103.4	13.7	10.7	-293.8	24.2*	8.2
COc1cccc(C(=O)NCCS(=O)(=O)N2CCCC(C)C2)c1 (configuration not stated)	·	-3.8	9.2	-1.2	·	10.5
COCCCn1cc(CN2CC(N3CCN(Cc4ccccc4F)CC3)CS2(=O)=O)nn1 (configuration not stated)	·	-4.2	-1.8	10.0	·	-0.5
Cc1onc(-c2c(Cl)cccc2Cl)c1C(=O)N/N=C(\N)COc1ccc(Cl)cc1	89.3*	20.7	-52.9	25.4	0.1	6.6
CCOC(=O)c1c(NC(=S)Nc2ccc(Cl)cc2)sc(C)c1C	-38.2	-16.4	4.2	-1.0	-2.6	-26.7
C#CCOc1c(Cl)cc(/C=C2/C(=O)ON=C2C)cc1OC	19.7	-5.3	63.0*	15.8	-0.9	-1.6
COc1cc(OC)cc(C(=O)N[C@H](C(=O)Nc2ccc(NC(C)=O)cc2)C(C)C)c1	9.5	19.9	-7.3	17.2	-1.1	3.8
COC1=CC(=O)OC(c2ccc(C#N)cc2)C1 (configuration not stated)	·	·	·	-0.4	·	5.5
COc1ccc(C(=O)Nc2ccc(N3CCCCCC3)cc2)cc1S(=O)(=O)N1CCOCC1	·	24.0	38.5	-16.9	·	8.4
CCOC(=O)c1ccc(NC(=O)Nc2ccon2)cc1	64.2*	5.9	20.5	-86.5	-0.1	13.3
CC(C)(C)NC(=O)C1c2ccccc2OCC(=O)N1Cc1ccccn1 (configuration not stated)	·	2.2	5.0	-3.2	·	-12.1
O=S1(=O)CC(N2CCCCC2)CN1CCc1ccccc1 (configuration not stated)	·	11.8	5.3	7.2	·	-14.2
COc1ccc(CCNc2oc(COc3ccc(Br)cc3)nc2C#N)cc1OC	17.0	59.0*	24.9	-0.8	-2.1	-0.9
COc1ccc(-c2nc(NC(=O)C3CC(=O)N(c4ccc5c(c4)OCCO5)C3)sc2C)cc1 (configuration not stated)	-0.9	47.6	82.2*	24.2	3.3	-44.3
COc1ccc(Nc2ccnc(Nc3ccc(OC)cc3)n2)cc1	-119.8	24.1	64.0*	-140.5	-6.4	32.3
Cc1ccc(/C=C/C(=O)c2ccccc(=O)c2O)c(C)c1	-6.6	72.8*	87.4*	35.8	8.8	24.6
CCOC(=O)c1cnc(-n2nc(C)cc2C)nc1Nc1ccc(C)cc1	38.3	4.0	4.4	-2.6	1.4	-8.2
Cc1ccc(S(=O)(=O)N2C[C@H]3C(=O)C[C@@H](c4ccccc4)N(S(=O)(=O)c4ccc(Br)cc4)[C@H]3C[C@H]2c2ccccc2)cc1	·	6.2	-32.3	8.9	·	5.0
Cc1nc2c(-c3ccc(F)cc3)c(C)nn2c(C)c1CCC(=O)N1CCOCC1	26.5	10.2	-17.9	29.0	-1.4	-1.1
O=C(NCCO)OC1CC2CC1[C@H]1CCCCN1C2=O (some centres not stated)	·	-5.1	4.5	5.6	·	18.3
COc1cccc(C(=O)Nc2nc(-c3ccc(S(=O)(=O)N4CCOCC4)cc3)cs2)c1	13.5	63.5*	70.2*	7.6	1.3	30.9
Cc1ccc(C)c(-c2cc(C(=O)Nc3nccs3)c3ccccc3n2)c1	1.7	9.7	62.5*	18.9	2.9	20.9
CC(C)NC(=O)c1cc(C2CCCCN2S(=O)(=O)c2ccc(F)cc2F)on1 (configuration not stated)	·	3.0	2.4	2.7	·	-11.0
SMILES	aSyn 5UTR inh	TROY signal inh	TWEAK-Fn14 inh	HIF-2a block	HSP90 refold inh	C8 TRAIL sens
O=C(CSCC(=O)N1CCCCC1)Nc1nc(-c2ccc(Cl)s2)cs1	-118.1	45.0	68.5*	-208.3	0.2	-10.1
COc1ccccc1/C=C1\SC(=S)N(CCC(=O)NC2=NCCS2)C1=O	34.5	28.5	24.9	72.3*	5.4	2.5
Cn1c(N)c(C#N)c(-c2ccccc2)c(C#N)c1=O	·	0.6	8.8	8.6	·	-33.6
O=C(Nc1ccccc1)Nc1ncc([N+](=O)[O-])s1	-48.5	46.5	80.7*	-136.0	8.2	54.8*
Cc1sc2ncnc(N/N=C/c3cccc(O)c3)c2c1C	-74.8	-42.5	-4.3	-236.3	-3.1	11.5
CC(=O)c1cccc(NC(=O)Nc2ccccc2)c1	-95.8	-37.5	-5.9	-162.6	2.5	4.1
CCOc1ccc(Cl)cc1-c1cc(C(=O)Nc2ccc(Br)cc2)[nH]n1	·	11.5	16.5	-5.9	·	-10.0
